Screening results from PubChem.
A selection: hits, their analogues and other compounds. The true share with any hit is near 3.1%.
EP2 antag: human EP2 receptor antagonists, primary screen, TR-FRET cAMP, C6 glioma cells; C6 glioma cells expressing human EP2; cells stimulated with saturating PGE2; inhibition, % at 25 µM; Prostaglandin E2 receptor EP2 subtype (Homo sapiens), P43116; 260,000 tested, 0.52% active; AID 1422, 2008;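 active means percent inhibition above 40 after rounding to a whole number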;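 further: rat C6 glioma host cells with rolipram phosphodiesterase inhibitor present; the protocol text gives 20 µM as final concentration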
Target sequence (P43116 whole entry, looked up): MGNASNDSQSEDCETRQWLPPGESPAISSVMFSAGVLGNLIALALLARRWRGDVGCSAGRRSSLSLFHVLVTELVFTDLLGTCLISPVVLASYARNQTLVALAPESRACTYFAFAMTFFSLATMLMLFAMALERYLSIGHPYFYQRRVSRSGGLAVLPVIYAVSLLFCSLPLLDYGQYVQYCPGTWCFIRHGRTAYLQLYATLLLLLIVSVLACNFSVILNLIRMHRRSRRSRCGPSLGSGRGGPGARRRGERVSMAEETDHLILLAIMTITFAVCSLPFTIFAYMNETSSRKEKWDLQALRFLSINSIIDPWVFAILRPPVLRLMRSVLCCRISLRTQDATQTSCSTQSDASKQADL
S1P3 antag: S1P3 receptor antagonists, primary screen, cell-based | CHO S1P3 NFAT-BLA reporter, FRET fluorescence, antagonist mode | 170,000 tested, 0.27% active | Sphingosine 1-phosphate receptor 3 (Homo sapiens), Q99500 | inhibition, % at 4.98 µM;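 active means inhibition above the plate cutoff, the mean inhibition of test wells on that plate plus 3 SD, cut at about 28% in these data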;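 further: cells challenged with S1P at its EC80 of 0.8 µM; blue over green emission ratio from cleaved BLA substrate after 4 h stimulation; 0% = S1P-stimulated wells and 100% = unstimulated DMSO-only wells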
Target sequence (Q99500 whole entry, looked up): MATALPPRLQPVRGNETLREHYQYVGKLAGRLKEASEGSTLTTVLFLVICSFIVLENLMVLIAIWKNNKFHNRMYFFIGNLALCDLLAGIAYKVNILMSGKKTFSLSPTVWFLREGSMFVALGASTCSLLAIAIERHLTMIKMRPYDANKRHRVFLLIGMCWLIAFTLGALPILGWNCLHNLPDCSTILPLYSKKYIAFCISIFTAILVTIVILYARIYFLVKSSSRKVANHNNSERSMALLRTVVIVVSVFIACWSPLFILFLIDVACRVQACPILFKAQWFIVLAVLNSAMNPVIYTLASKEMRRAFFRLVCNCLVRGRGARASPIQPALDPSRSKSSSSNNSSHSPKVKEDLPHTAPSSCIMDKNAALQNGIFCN
Cl transport mod: KCC2 cotransporter modulators, thallium flux, primary screen, cell-based, HEK293 KCC2, FluoZin-2 fluorescence, MLSMR; Solute carrier family 12 member 5 (Homo sapiens), Q9H2X9; B-score of Tl+ flux slope (higher = more flux/activation; lower = inhibition) at 10 µM; KCC2 cells, thallium flux FluoZin-2 fluorescence; 190,000 tested, 2.2% active;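 active means thallium flux slope and its plate-corrected score both differing from the plate sample mean at a set confidence after two filtering rounds, in either direction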;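 further: slope of fluorescence scaled to starting intensity during 10 to 20 s after thallium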
EP2 mod: EP2 receptor modulators, cAMP readout, primary screen, cell-based, HTRF cAMP, PGE2 stimulation | Prostaglandin E2 receptor EP2 subtype (Homo sapiens), P43116 | EP2-expressing cells, cAMP HTRF FRET, PGE2 co-stimulation | induction, % at 25 µM | 260,000 tested, 0.83% active | AID 940, 2007;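 active means compounds whose cAMP rise, as percent of the full-agonist control response, exceeds 60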;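 further: rat C6 glioma line stably carrying human EP2 under a CMV promoter; the protocol text gives 20 µM as final concentration; 100% = response of wells given 1 µM PGE2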
KCC2 secondary: KCC2 modulators in sodium-free buffer, confirmation, cell-based, HEK293 KCC2, thallium flux, secondary assay | shares compounds with Cl transport mod | normalised thallium flux (F/F0 slope) at 10 µM | FluoZin2 fluorescence; active compounds read high | 3,700 tested, 15% active | AID 1713, 2009;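 active means thallium flux slope above the same plate's solvent-only control mean plus 3 SD; inconclusive means the two replicate wells disagree; inactive means no significant difference from solvent-only control wells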
KCC2 bumet counter: thallium flux persisting under bumetanide in KCC2 cells, confirmation, counter-screen for KCC2 modulator project, cell-based, HEK293 KCC2, FluoZin2, secondary assay 3; AID 1714, 2009; normalized thallium flux at 10 µM; HEK293-KCC2 + bumetanide/ouabain; active compounds read high; shares compounds with Cl transport mod; 3,700 tested, 49% active;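 active means thallium entry rate above the same plate's blocked-transporter control wells by more than 3 SD; inconclusive means the two repeat wells disagree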;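 further: raw slope of fluorescence over initial fluorescence between 10 and 20 s after thallium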
KCC2 sec2: KCC2 modulators without ouabain present, confirmation, cell-based, HEK293 KCC2, thallium flux, FluoZin2, secondary assay 2; 3,700 tested, 23% active; thallium flux FluoZin2 fluorescence; actives lie on both sides; F/F0 rise rate, 10–20 s post-thallium; shares compounds with Cl transport mod; normalized thallium flux at 10 µM;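 active means thallium flux slope more than 3 SD above or below the plate's solvent-only control mean, mostly below; inconclusive means the two repeat wells disagreed; inactive means no significant shift from solvent-only controls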;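 further: raw slope with 0.1% DMSO as baseline and bumetanide as block control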
HEK293 Tl flux: thallium flux modulation in parental HEK cells, confirmation, counter-screen for KCC2 modulator project, cell-based, counterscreen 1; shares compounds with Cl transport mod; HEK293 parental cells, thallium flux FluoZin2, ouabain; baseline-ratio fluorescence slope, 10–20 s after thallium; thallium flux rate (normalised fluorescence) at 10 µM; 3,700 tested, 46% active; AID 1716, 2009;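 active means thallium flux rate significantly above the same plate's solvent-only control wells, beyond their mean plus 3 SD; inconclusive means the two replicate wells gave conflicting results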
KCC2 ouabain: KCC2 inhibitors and activators, ouabain retest, confirmation, HEK-KCC2 cells. shares compounds with Cl transport mod. HEK293-KCC2, thallium flux FluoZin2 fluorescence; bidirectional: low = inhibitor, high = activator. raw Tl+ flux slope (below DMSO = inhibition, above = activation) at 10 µM. 3,700 tested, 48% active;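 active means thallium flux slope beyond 3 SD from same-plate DMSO control mean in most replicates, usually higher, sometimes lower; inconclusive means repeat tests gave conflicting results; inactive means no significant difference from controls in most replicates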;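 further: slope of initial-normalized fluorescence between seconds 10 and 20 after thallium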
HEK293 Tl flux2: native HEK Tl+ uptake effects, second counter-screen – HEK cells, counterscreen 2, counter-screen for KCC2 modulator project, confirmation; shares compounds with Cl transport mod; HEK293 parental, thallium flux FluoZin-2 fluorescence slope; thallium flux slope at 10 µM; 3,700 tested, 33% active; AID 1718, 2009;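 active means thallium flux slope above the same plate's solvent-control mean plus 3 SD in both duplicate wells; inconclusive means duplicate wells that disagreed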;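 further: run without ouabain in cells lacking the KCC2 cotransporter; slope of fluorescence scaled to its starting value between 10 and 20 s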
* hit, by the source's call; ? = inconclusive; . = not tested or not shown.

SMILES	EP2 antag	S1P3 antag	Cl transport mod	EP2 mod	KCC2 secondary	KCC2 bumet counter	KCC2 sec2	HEK293 Tl flux	KCC2 ouabain	HEK293 Tl flux2
CCOC(=O)c1sc2nc(C)n(N)c(=O)c2c1C	8	-1	0.69	14	.	.	.	.	.	.
COC(=O)c1ccccc1NC(=O)c1cc2sccc2n1C	9	33	8.3*	38	0.016	0.0048	0.029	0.0079	0.017	0.011
O=C(N/N=C1\CCCc2ccccc21)c1cccc([N+](=O)[O-])c1	0	.	4.4*	-11	?	0.023*	0.033	0.012*	0.026	0.012*
CN(C(=S)NC(=O)/C=C/c1ccc(F)cc1)C1CCCCC1	4	4	12*	10	0.012	0.072*	0.033	0.019*	?	0.014*
S=c1[nH]nc(COc2ccccc2)n1/N=C/c1ccncc1	6	-4	-0.51	12	.	.	.	.	.	.
Cn1c(=O)c2c(nc(NN)n2Cc2ccccc2Cl)n(C)c1=O	16	.	.	8	.	.	.	.	.	.
Cc1ccc2[nH]c3c(N4CCN(Cc5ccccc5)CC4)ncnc3c2c1	31	.	.	-37	0.0064	0.005	0.022*	0.0076	?	0.011
COc1ccc(/C=N/NC(=O)CCc2n[nH]c(=O)[nH]c2=O)cc1OC	7	-9	1.8	25	.	.	.	.	.	.
CN(C)C(=S)NC(=O)c1cccc(Cl)c1	8	-4	21*	21	0.0071	0.037*	0.033	0.025*	0.036*	0.022*
CC(C)(C)C(=O)/C=c1\[nH]c(=O)/c(=C\c2ccccc2F)s1	6	1	18*	-35	0.0078	0.024*	0.038*	0.015*	0.032*	0.018*
O=C(NC(=S)Nc1ccc(N2CCOCC2)cc1)c1cncc(Br)c1	7	-10	5.5*	-17	0.0091	0.019*	0.036	?	0.026*	0.013
Cc1cc(C(C)(C)C)oc1C(=O)OCC(=O)NC1CCCCC1	7	0	-0.025	7	.	.	.	.	.	.
COc1cc(OC)c(OC)cc1/C=C/c1cc(C(F)(F)F)[nH]c(=O)n1	18	-18	-4.7*	31	?	-0.0019*	?	0.003*	0.012*	0.005*
Cc1ccc(C(=O)/C=C/Nc2ccccc2C(N)=O)cc1	13	.	-3.3*	-3	0.017	0.0065*	?	0.007	0.015	0.01
CC(C)C(=O)NC(=S)N1CCc2ccccc21	7	6	5.2*	23	0.0067	0.021*	?	0.018*	0.028*	0.017*
CCCSc1nc2c(c(=O)[nH]c(=O)n2C)n1C	8	-6	11*	15	0.016	0.0048	0.027	0.0076	0.017	0.01
CCC(C)(C)n1nnnc1CN(Cc1cccs1)Cc1cc2cc(OC)c(OC)cc2[nH]c1=O	14	.	.	33	.	.	.	.	.	.
COc1ccc(N=c2oc3c(OC)cccc3cc2C(=O)NCc2ccco2)cc1OC	16	-42	-1.3	15	.	.	.	.	.	.
COc1ccc(OCCCc2c(C)n[nH]c2C)cc1	.	.	4.8*	-31	0.0088	0.0068	0.03	0.0077	0.033	?
COc1ccc(N(CC(=O)Nc2ccc(C)c(C)c2)S(=O)(=O)c2c(C)n[nH]c2C)cc1	.	-2	.	-28	0.0067	?	0.026*	0.007	?	0.011
CCCOc1ccc(/C=N/Nc2cccc([N+](=O)[O-])c2)c(O)c1	7	-1	0.18	1	.	.	.	.	.	.
Cc1cccc(-n2c(-c3csc(C)c3)n[nH]c2=S)c1	11	.	-0.86	25	.	.	.	.	.	.
O=C(NC(=S)Nc1ccccn1)c1cccc([N+](=O)[O-])c1	4	-23	8*	-18	?	0.042*	0.035	0.014*	0.026	0.013*
CCOc1cc(C2NN=C(c3ccccc3)S2)ccc1OCc1ccccc1Cl (configuration not stated)	6	.	6*	8	0.0085	0.0045	0.031	0.0077	0.019	0.01
O=C(NCc1csc(-c2ccccc2)n1)c1cc(F)cc2c1OCOC2	5	16	-3.8*	-17	?	0.0053	0.029	0.0061	0.015*	0.0098
O=C(Cc1csc(-c2ccccc2)n1)NCc1ccc(F)cc1	7	-9	-5.2*	-8	0.0091	0.0062	0.03*	0.0036	0.016*	0.011
O=C(c1cc(COc2c(F)cccc2F)on1)N1CCC(c2ccncc2)CC1	8	13	.	-34	?	0.0084*	?	0.0072	0.019*	0.01
CCOC(=O)N1CCN(C(=O)CCCn2c(=S)[nH]c3ccc(Br)cc3c2=O)CC1	9	.	8.7*	6	0.0078	0.0089*	0.027	0.0097*	0.02	0.011
CCC(=O)Nc1sc(C(=O)Nc2ccccc2Cl)c(C)c1C(=O)OC	8	.	.	-9	.	.	.	.	.	.
CCN(CC)C(=O)C1CCN(S(C)(=O)=O)CC1	9	.	.	-21	.	.	.	.	.	.
